From PMC7862700, “An all-to-all approach to the identification of sequence-specific readers for epigenetic DNA modifications on cytosine” come the findings set out here.

Holding throughout (assay): DAPPL (digital affinity profiling via proximity ligation, sequencing); 10 mM Tris-HCl pH 7.5, 50 mM NaCl, 1 mM DTT, 4% glycerol, room temperature, 30 min; GST-TFs on glutathione beads, 16-mer random dsDNA library, 0.1% formaldehyde crosslink after washing; high values mean tight binding
One assay deals with T1, FLI1 (Homo sapiens, UniProt Q01543 1-452).
T1 sequence: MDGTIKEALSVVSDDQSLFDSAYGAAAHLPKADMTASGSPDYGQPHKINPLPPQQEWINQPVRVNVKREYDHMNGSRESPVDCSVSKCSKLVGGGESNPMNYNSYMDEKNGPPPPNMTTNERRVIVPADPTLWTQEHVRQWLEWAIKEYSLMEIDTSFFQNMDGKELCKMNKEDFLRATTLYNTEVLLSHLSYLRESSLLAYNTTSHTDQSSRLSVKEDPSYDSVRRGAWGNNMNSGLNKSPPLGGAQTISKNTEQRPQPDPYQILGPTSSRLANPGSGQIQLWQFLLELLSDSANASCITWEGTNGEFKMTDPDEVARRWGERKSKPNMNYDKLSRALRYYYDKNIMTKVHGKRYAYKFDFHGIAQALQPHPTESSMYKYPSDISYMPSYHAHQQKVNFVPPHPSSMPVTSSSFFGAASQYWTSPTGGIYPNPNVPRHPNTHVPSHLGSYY
The following applies: protein: recombinant; tags: N-terminal GST; dsDNA, one strand shown. In short, it runs like this: (§1)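 Each value of binding signal is a hexamer's read frequency for a factor divided by the same hexamer's frequency in the tag-only sample. Barcoded, bead-captured GST fusions of human transcription factors made in yeast were pooled with that sample and incubated with 200 nmole of a random double-stranded 16-mer DNA library in Tris/NaCl/DTT/glycerol buffer at room temperature for 30 min. Washing, 0.1% formaldehyde crosslinking, proximity ligation, PCR and Illumina NextSeq500 sequencing followed.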

Another assay concerns the target T2, ELK1 (Homo sapiens, UniProt P19419 1-428).
T2 sequence: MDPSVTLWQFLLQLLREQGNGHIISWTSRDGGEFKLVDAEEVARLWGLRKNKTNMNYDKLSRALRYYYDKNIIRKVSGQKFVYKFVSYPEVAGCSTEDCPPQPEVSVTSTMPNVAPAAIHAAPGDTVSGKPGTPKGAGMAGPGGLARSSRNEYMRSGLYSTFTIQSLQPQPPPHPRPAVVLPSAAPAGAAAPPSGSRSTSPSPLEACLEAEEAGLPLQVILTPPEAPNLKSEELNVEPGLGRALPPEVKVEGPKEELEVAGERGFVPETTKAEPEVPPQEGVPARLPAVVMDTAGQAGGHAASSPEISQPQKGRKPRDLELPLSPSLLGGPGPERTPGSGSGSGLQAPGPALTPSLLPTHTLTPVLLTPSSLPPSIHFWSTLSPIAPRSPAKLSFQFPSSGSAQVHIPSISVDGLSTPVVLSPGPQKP
Conditions: protein: recombinant; tags: N-terminal GST; dsDNA, one strand shown. In a few lines: as §1

For the next assay, the target named is T3, GABPA (Homo sapiens, UniProt Q06546 1-454).
T3 sequence: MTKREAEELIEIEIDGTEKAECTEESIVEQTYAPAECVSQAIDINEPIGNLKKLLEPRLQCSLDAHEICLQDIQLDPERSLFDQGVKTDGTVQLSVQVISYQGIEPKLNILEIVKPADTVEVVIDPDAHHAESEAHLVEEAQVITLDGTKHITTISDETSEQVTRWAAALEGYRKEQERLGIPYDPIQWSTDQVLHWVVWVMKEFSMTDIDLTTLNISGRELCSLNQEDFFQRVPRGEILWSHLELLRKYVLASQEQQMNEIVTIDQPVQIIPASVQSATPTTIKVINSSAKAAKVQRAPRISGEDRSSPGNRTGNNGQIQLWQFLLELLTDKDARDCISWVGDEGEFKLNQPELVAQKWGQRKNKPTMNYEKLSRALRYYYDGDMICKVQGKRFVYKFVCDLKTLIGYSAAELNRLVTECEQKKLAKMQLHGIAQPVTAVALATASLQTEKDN
The following applies: protein: recombinant; tags: N-terminal GST; dsDNA, one strand shown. In a few lines:
as §1

The target of the next assay is T4, ERG (Homo sapiens, UniProt P11308 1-479).
T4 sequence: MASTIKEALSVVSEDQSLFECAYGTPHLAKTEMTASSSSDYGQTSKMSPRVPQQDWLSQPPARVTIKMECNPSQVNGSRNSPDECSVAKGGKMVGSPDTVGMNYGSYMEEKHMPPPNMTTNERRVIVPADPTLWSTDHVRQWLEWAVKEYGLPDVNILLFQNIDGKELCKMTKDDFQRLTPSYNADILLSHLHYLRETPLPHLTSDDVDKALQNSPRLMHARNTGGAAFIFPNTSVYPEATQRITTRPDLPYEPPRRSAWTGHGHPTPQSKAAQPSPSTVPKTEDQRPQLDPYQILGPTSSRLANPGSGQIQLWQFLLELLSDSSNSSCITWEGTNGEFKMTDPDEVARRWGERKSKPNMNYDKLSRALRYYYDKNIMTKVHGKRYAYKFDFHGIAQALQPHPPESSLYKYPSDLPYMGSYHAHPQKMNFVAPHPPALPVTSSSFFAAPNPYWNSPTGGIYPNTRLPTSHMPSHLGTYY
Conditions: protein: recombinant; tags: N-terminal GST; dsDNA, one strand shown. In short, it runs like this:
as §1

The next assay concerns the target ELF1 (Homo sapiens, UniProt P32519 1-619). The following applies: protein: recombinant; tags: N-terminal GST; dsDNA, one strand shown. In a few lines: as §1
The target in the next assay is T5, EHF (Homo sapiens, UniProt Q9NZC4 1-300).
T5 sequence: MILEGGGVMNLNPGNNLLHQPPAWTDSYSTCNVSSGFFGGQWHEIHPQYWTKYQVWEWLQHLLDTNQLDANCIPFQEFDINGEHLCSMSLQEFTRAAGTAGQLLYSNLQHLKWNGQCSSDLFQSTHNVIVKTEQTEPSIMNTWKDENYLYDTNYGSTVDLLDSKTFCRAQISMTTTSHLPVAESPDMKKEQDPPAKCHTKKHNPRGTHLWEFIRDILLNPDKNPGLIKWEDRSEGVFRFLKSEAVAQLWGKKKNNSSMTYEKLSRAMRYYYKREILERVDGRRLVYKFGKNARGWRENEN
The following applies: protein: recombinant; tags: N-terminal GST; dsDNA, one strand shown. In a few lines:
as §1

The next assay addresses SPI1 (Homo sapiens, UniProt P17947 1-270). Conditions: protein: recombinant; tags: N-terminal GST; dsDNA, one strand shown. In short, it runs like this:
as §1

A further assay concerns the target SPIB (Homo sapiens, UniProt Q01892 1-262). Conditions: protein: recombinant; tags: N-terminal GST; dsDNA, one strand shown. In short, it runs like this:
as §1

The next assay addresses T6, ELK3 (Homo sapiens, UniProt P41970 1-407).
T6 sequence: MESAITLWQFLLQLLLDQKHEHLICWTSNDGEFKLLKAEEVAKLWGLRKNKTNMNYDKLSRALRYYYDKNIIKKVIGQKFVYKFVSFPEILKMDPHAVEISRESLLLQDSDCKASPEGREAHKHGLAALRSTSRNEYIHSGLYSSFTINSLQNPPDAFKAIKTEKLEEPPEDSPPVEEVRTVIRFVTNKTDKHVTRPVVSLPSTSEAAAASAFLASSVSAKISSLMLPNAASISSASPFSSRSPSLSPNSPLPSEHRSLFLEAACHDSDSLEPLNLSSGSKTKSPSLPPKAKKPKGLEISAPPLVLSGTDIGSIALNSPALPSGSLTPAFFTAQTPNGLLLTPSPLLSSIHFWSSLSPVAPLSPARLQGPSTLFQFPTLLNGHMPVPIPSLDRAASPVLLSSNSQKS
Conditions: protein: recombinant; tags: N-terminal GST; dsDNA, one strand shown. In short, it runs like this: as §1

A further assay deals with T7, FEV (Homo sapiens, UniProt Q99581 1-238).
T7 sequence: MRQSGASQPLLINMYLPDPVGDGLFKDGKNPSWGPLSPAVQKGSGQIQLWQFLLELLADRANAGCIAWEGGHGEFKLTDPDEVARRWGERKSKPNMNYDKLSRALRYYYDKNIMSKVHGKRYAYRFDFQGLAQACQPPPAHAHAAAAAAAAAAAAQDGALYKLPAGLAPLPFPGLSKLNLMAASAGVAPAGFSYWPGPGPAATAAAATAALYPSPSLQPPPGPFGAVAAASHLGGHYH
The following applies: protein: recombinant; tags: N-terminal GST; dsDNA, one strand shown. In short, it runs like this: as §1

The target in a further assay is ETV5 (Homo sapiens, UniProt P41161 1-510). The following applies: protein: recombinant; tags: N-terminal GST; dsDNA, one strand shown. In a few lines: as §1
ETV5, sequence (P41161 whole entry): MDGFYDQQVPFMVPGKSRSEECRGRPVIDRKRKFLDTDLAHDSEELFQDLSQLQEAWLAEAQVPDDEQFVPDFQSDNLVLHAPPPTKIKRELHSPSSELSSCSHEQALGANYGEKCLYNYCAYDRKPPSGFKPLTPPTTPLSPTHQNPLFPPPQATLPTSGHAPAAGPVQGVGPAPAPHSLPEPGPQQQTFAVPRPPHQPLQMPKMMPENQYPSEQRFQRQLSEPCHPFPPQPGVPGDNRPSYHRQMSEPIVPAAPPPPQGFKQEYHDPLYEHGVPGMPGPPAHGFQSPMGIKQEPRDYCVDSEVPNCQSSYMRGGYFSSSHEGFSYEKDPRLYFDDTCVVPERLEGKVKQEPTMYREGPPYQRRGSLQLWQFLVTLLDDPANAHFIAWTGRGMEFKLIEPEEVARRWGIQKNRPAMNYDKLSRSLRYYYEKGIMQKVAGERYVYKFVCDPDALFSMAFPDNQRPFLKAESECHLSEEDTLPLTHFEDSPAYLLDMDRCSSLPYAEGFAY
The target of another assay is HSF1 (Homo sapiens, UniProt Q00613 1-529). The following applies: protein: recombinant; tags: N-terminal GST; chain copies: 3; dsDNA, one strand shown. In short, it runs like this: as §1
HSF1, sequence (Q00613 whole entry): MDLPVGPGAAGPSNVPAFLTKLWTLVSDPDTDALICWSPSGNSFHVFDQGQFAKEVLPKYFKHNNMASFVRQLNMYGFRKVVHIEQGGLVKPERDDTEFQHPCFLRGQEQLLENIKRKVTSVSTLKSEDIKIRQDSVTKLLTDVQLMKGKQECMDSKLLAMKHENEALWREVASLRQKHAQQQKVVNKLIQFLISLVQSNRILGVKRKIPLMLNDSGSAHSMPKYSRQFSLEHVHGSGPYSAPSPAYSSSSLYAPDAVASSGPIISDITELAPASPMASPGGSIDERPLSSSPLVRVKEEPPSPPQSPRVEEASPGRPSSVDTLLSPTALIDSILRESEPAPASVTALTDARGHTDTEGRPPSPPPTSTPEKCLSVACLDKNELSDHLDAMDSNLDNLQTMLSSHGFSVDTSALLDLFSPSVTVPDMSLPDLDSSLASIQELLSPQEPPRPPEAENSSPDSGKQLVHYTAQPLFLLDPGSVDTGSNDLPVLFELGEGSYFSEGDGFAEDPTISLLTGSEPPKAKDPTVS
A further assay addresses T8, SPIC (Homo sapiens, UniProt Q8N5J4 1-248).
T8 sequence: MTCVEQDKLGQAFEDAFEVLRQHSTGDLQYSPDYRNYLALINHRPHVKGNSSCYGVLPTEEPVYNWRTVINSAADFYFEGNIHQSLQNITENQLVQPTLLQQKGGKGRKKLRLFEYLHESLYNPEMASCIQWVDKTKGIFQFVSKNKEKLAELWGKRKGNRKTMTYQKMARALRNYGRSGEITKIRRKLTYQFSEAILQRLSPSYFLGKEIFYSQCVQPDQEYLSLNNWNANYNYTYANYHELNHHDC
The following applies: protein: recombinant; tags: N-terminal GST; dsDNA, one strand shown. In a few lines:
as §1

In a further assay the target is ELF4 (Homo sapiens, UniProt Q99607 1-663). Conditions: protein: recombinant; tags: N-terminal GST; dsDNA, one strand shown. In short, it runs like this:
as §1

In a further assay the target is T9, ELK4 (Homo sapiens, UniProt P28324-2 1-405).
T9 sequence: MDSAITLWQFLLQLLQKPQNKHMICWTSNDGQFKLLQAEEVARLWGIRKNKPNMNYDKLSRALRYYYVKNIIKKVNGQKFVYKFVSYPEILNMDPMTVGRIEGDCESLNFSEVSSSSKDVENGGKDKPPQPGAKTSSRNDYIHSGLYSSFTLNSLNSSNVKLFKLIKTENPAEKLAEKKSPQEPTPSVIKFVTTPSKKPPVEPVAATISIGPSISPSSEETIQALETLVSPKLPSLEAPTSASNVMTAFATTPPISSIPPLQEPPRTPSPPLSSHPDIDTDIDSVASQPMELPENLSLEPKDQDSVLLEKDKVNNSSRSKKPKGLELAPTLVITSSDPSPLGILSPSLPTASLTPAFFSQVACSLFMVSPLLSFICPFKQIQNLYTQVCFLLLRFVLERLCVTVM
The following applies: protein: recombinant; tags: N-terminal GST; dsDNA, one strand shown. In short, it runs like this:
as §1

In a further assay the target is T10, ETV2 (Homo sapiens, UniProt O00321 1-342).
T10 sequence: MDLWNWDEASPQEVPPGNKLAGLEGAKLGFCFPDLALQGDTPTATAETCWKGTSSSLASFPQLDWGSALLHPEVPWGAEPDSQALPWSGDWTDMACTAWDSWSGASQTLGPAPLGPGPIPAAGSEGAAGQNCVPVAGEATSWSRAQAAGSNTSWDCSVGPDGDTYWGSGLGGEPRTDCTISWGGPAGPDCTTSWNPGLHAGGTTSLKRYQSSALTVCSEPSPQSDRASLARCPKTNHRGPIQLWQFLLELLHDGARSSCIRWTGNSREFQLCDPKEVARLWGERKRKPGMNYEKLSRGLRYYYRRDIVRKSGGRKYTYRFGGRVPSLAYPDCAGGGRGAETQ
Conditions: protein: recombinant; tags: N-terminal GST; dsDNA, one strand shown. In short, it runs like this: as §1

A further assay concerns the target T11, ELF3 (Homo sapiens, UniProt P78545 1-371).
T11 sequence: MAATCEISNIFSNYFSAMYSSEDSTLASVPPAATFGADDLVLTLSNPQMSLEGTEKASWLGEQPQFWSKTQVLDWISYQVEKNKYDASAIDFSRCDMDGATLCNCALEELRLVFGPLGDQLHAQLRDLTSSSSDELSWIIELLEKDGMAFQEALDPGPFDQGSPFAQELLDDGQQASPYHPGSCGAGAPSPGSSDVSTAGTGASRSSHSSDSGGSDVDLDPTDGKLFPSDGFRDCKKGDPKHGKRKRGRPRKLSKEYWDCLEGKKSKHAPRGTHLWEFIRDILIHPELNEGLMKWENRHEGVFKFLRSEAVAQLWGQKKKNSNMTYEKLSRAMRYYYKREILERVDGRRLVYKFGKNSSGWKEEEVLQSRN
Conditions: protein: recombinant; tags: N-terminal GST; dsDNA, one strand shown. In short, it runs like this:
as §1

A further assay has as its target CRX (Homo sapiens, UniProt O43186 1-299). Conditions: protein: recombinant; tags: N-terminal GST; dsDNA, one strand shown. In short, it runs like this: as §1
The target of the next assay is ETV1 (Homo sapiens, UniProt P50549 1-477). Conditions: protein: recombinant; tags: N-terminal GST; dsDNA, one strand shown. In short, it runs like this: as §1
ETV1, sequence (P50549 whole entry): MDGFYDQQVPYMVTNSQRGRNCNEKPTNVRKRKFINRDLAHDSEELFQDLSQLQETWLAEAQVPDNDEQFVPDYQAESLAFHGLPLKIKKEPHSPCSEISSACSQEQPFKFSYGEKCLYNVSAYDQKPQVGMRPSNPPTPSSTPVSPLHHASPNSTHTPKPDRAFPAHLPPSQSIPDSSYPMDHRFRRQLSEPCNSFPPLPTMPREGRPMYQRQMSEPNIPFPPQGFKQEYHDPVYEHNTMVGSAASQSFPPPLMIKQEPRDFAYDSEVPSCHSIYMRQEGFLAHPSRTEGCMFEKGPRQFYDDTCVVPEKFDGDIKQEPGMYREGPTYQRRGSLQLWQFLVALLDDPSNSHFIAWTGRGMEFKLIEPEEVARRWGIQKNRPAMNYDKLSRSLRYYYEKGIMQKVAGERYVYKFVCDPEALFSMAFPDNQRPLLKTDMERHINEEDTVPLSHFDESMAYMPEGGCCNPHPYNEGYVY

CRX, sequence (O43186 whole entry): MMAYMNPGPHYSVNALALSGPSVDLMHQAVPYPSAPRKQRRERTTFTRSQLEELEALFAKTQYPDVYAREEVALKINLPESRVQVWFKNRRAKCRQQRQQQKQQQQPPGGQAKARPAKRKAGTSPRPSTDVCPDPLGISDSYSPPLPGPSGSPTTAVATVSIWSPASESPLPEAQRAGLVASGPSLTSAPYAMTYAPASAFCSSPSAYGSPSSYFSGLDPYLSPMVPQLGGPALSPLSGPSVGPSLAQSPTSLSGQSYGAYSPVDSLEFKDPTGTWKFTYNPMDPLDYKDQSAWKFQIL
ELF1, sequence (P32519 whole entry): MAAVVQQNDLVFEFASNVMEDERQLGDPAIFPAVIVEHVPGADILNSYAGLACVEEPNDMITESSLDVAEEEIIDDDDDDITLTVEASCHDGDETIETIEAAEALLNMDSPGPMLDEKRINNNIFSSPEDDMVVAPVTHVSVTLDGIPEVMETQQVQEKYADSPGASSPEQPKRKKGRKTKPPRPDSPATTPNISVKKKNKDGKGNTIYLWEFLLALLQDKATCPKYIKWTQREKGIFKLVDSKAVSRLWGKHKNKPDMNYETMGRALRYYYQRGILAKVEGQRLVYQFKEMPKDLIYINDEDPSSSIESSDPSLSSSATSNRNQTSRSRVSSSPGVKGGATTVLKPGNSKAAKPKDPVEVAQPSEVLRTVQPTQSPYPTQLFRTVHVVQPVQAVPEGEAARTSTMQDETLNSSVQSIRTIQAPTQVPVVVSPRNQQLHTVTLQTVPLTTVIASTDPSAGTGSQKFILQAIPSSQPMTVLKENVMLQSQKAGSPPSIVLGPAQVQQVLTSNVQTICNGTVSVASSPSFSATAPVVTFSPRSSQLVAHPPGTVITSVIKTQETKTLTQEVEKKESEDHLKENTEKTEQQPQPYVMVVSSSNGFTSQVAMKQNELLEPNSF
SPIB, sequence (Q01892 whole entry): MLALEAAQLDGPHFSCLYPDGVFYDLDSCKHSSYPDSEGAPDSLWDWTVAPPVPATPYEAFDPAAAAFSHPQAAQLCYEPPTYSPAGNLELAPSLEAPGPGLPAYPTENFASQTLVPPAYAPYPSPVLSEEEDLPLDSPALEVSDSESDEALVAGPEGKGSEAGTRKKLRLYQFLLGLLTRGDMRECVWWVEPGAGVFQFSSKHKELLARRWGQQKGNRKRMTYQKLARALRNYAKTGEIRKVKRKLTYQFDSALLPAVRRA
ELF4, sequence (Q99607 whole entry): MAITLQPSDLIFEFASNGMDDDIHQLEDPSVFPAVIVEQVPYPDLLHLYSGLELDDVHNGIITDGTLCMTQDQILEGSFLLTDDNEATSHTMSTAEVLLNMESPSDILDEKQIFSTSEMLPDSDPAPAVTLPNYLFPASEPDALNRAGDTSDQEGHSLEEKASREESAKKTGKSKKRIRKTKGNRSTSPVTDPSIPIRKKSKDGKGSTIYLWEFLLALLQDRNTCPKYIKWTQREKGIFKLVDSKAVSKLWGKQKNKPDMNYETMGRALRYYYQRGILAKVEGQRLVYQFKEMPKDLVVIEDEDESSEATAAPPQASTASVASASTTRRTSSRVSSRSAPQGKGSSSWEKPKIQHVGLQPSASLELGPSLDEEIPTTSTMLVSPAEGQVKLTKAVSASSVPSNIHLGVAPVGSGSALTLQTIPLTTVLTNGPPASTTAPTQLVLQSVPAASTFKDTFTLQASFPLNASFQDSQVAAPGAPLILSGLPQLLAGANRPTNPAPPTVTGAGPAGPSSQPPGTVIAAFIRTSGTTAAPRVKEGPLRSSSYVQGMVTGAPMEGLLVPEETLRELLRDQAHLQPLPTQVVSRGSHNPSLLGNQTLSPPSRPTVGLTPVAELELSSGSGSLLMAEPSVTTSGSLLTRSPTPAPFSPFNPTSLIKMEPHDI

With CTTTCA, the binding signal with FLI1 was 1.45 fold enrichment (6-mer frequency, TF over GST control); with ELK1, 1.32 fold enrichment (6-mer frequency, TF over GST control); in the assay with GABPA, 1.46 fold enrichment (6-mer frequency, TF over GST control); with ERG, 1.23 fold enrichment (6-mer frequency, TF over GST control); with ELF1 it was 1.41 fold enrichment (6-mer frequency, TF over GST control); with EHF, 1.3 fold enrichment (6-mer frequency, TF over GST control). Further, the binding signal with SPI1 is 1.45 fold enrichment (6-mer frequency, TF over GST control); with SPIB it was 1.28 fold enrichment (6-mer frequency, TF over GST control); with ELK3 it was 1.36 fold enrichment (6-mer frequency, TF over GST control); in the assay with FEV it was 1.31 fold enrichment (6-mer frequency, TF over GST control); with ETV5, 1.26 fold enrichment (6-mer frequency, TF over GST control); with HSF1, 1.28 fold enrichment (6-mer frequency, TF over GST control). Further, the binding signal with SPIC was 1.37 fold enrichment (6-mer frequency, TF over GST control); with ELF4, 1.44 fold enrichment (6-mer frequency, TF over GST control); in the assay with ELK4 it was 1.54 fold enrichment (6-mer frequency, TF over GST control); in the assay with ETV2, 1.42 fold enrichment (6-mer frequency, TF over GST control); with ELF3, 1.18 fold enrichment (6-mer frequency, TF over GST control); with CRX it was 1.25 fold enrichment (6-mer frequency, TF over GST control). Also, the binding signal with ETV1 is 1.45 fold enrichment (6-mer frequency, TF over GST control).
